Test results published in PubChem BioAssay (NCATS).
Values joined by “and” are separate entries in the source; they are usually repeats but may differ in a detail not shown here. Identical values can stand only once. Results filed as inconclusive are left out. Values without a mark were called inactive. Active and inactive are the calls of the source. Calls follow the shape of the dose curve; as a rule, active = well fitted cell-killing curve with a large enough effect; inconclusive = small, poorly fitted or top-dose-only effect; inactive = flat fitted curve, though single readings scatter.

experiment: Cellular viability qHTS for adrenocortical cancer (ACC) cell line SW-13 (AID 1963989); conditions: SW-13 ACC cells viability, CellTiter-Glo, 48 h; activity (max response): stronger effect = lower value; also: nearly all actives have a fitted effect of over 65% in size;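 as to activity (max response): cells grown in serum-free medium with ITS supplement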
Procedure, shortened: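 SW-13 cells in ITS-supplemented serum-free DMEM were plated overnight, then exposed for 48 h at 37C to compound titrations (up to 46 uM final). Viability was read by CellTiter-Glo luminescence; four-parameter logistic fits gave IC50 and efficacy.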
% is scaled to controls: 0 for no effect and ±100 for the full control effect; potency is read from the fitted curve at half-maximal effect.

Structure (SMILES) | activity (max response) | Potency
Cc1nc2ccccn2c(=O)c1CCN1CCC(C(=O)c2ccc(F)cc2)CC1 | -20% | 
Cc1nc(C2CCCCC2)c(-c2ccc(S(N)(=O)=O)c(F)c2)o1 | 16% | 
CN1C(=O)N[C@@H](Cc2c[nH]c3c(Cl)cccc23)C1=O | -3.59% | 
CCC(CN)=C(c1ccccc1)c1ccccc1 | -12.8% | 
CC(C)=CCC/C(C)=C/CC/C(C)=C/CSc1ccccc1C(=O)O | -19.3% | 
CNCCCN1c2ccccc2CCc2ccccc21 |  | 20.6 µM (active)
O=C(NC1CCN(CCc2c[nH]c3ccccc23)CC1)c1ccccc1 | -18.1% | 
C[C@@H](O[C@H]1OCCN(Cc2n[nH]c(=O)[nH]2)[C@H]1c1ccc(F)cc1)c1cc(C(F)(F)F)cc(C(F)(F)F)c1 |  | 18.4 µM (active)
Nc1cc(COc2c(Cl)cc(C[C@H](N)C(=O)O)cc2Cl)c2oc(-c3ccccc3)nc2c1 | 4.08% | 
O=C(/C=C/N1C[C@H]2C[C@@H]1CN2c1ccccn1)c1ccccc1O | -11.7% | 
O=C1C(CCS(=O)c2ccccc2)C(=O)N(c2ccccc2)N1c1ccccc1 (stereo not given) | 7.53% | 
C=C1/C(=C/C=C2\CCCC3(C)[C@@H]([C@H](C)/C=C/C=C/C(O)(CC)CC)CC[C@@H]23)C[C@@H](O)C[C@@H]1O (stereo not given in full) | -11% | 
O=C(Nc1cccc(C(F)(F)F)c1)c1cccc2cc(Oc3cc(CO)ncn3)ccc12 | 9.86% | 
O=c1c(-n2ccnn2)c[nH]n1-c1cc(N2CCOCC2)ncn1 | -5.69% | 
CC(C)OC(=O)c1cc2c(OCC(O)CNC(C)(C)C)cccc2[nH]1 (stereo not given) | -10.4% | 
Cc1c(Cl)cccc1Nc1ccccc1C(=O)O | -8.75% | 
CC(CC1c2ccccc2CCc2ccccc21)CN(C)C (stereo not given) | -20.3% | 
CCCCCC=CCC=CCCCCCCCC(=O)OCC | -4.47% | 
CC(C)c1c(-c2ccccc2)nc2c(C#N)c[nH]n2c1=O | -8.31% | 
CN1CCN(C2=Nc3ccccc3Oc3ccc(Cl)cc32)CC1 | -13.7% | 

Structure (SMILES) | activity (max response) | Potency
COc1ccc2nc(NC(=O)Nc3ccccc3)sc2c1 | -20% | 
CCCCCCCCCCCCCC[N+](C)(C)C |  | 4.61 µM (active)
CCc1cnn2c(NCc3ccc[n+]([O-])c3)cc(N3CCCC[C@H]3CCO)nc12 |  | 0.0355 µM (active)
CCOC(=O)C(=O)CCc1ccccc1 | 6.65% | 
Cc1c(F)cc(C(=O)NC2CC2)cc1-c1c(F)cn2c(C(C)(C)C)nnc2c1F | -10.3% | 
OC1CCC([C@H](O)C[C@H]2c3c(F)cccc3-c3cncn32)CC1 (stereo not given in full) | -0.756% | 
COc1cc2c(cc1OC)C(=O)C(CC1CCN(Cc3ccccc3)CC1)C2 (stereo not given) | -16.2% | 
Nc1ccc(S(=O)(=O)Nc2ccc(Cl)nn2)cc1 | 1.77% | 
Cc1nc2c([nH]1)c(=O)n(C)c(=O)n2Cc1ccco1 | -2.81% | 
CSCC[C@H](NC(=O)[C@H](Cc1c[nH]c2ccccc12)NC(=O)CCNC(=O)OC(C)(C)C)C(=O)N[C@@H](CC(=O)O)C(=O)N[C@@H](Cc1ccccc1)C(N)=O | 1.93% | 
COc1cc2c3c(n(CCCn4ccnc4)c(=O)c2cc1OC)-c1cc2c(cc1C3=O)OCO2 |  | 0.0316 µM (active)
CN1CCC(OC(c2ccccc2)c2ccccc2)CC1 | 0.851% | 
CCCNC(=O)c1cn2ncnc(Nc3cc(C(=O)NC4CC4)ccc3C)c2c1C | 7.33% | 
Nc1ccc(N)c([N+](=O)[O-])c1 | -20.8% | 
O=C1S/C(=C\c2ccc(OCc3cccc(B(O)O)c3)cc2)C(=O)N1Cc1ccc(F)cc1 | -17.7% | 
Cc1cc(O)c2c(O)c3c(O)cccc3cc2c1 | -2.49% | 
COc1cc2c3c(n(CCCN4CCOCC4)c(=O)c2cc1OC)-c1cc2c(cc1C3=O)OCO2 |  | 2.51 µM (active)
CC(=O)Nc1ccc(S(=O)(=O)Nc2ccc([N+](=O)[O-])cc2)cc1 | 3.97% | 
C[C@H]1C[C@@H]2[C@H]([C@@H](O)C[C@@]3(C)[C@H]2CC[C@]3(O)C(=O)CO)[C@@]2(C)C=CC(=O)C=C12 | 8.4% and 9.49% | 
NC(=O)C(=O)N/N=C/c1ccc([N+](=O)[O-])o1 | -15.1% | 
